Sampled rows, rich in hits. Any-hit rate of the full collection: about 4%.
GRIN3A LBD mod: binders of NR3A ligand-binding domain, primary screen, biophysical, differential scanning fluorimetry, uHTS | Glutamate receptor ionotropic, NMDA 3A (GRIN3A) ligand-binding domain | NR3A LBD differential scanning fluorimetry, Tm shift; 0% = protein alone, 100% = glycine-bound protein | Tm shift relative to glycine control, % at 25 µM | 340,000 tested, 2.5% active | AID 1259313, 2017;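 active means melting temperature shift of at least 10% of the positive control shift, at one fixed dose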
FAS TE block: FAS thioesterase domain inhibitors, primary screen, biochemical, fluorescence intensity, uHTS | Fatty acid synthase (Homo sapiens), P49327 | recombinant FAS-TE, OMFH fluorogenic substrate, fluorescence endpoint | inhibition, % at 15 µM | 360,000 tested, 0.67% active | AID 602261, 2012;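 active means compounds whose normalised, plate-corrected inhibition of enzyme fluorescence in the single-dose primary screen is 50% or more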;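 further: 0% = DMSO with enzyme and 100% = substrate without enzyme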
aDG glyco act: activators of alpha-DG glycosylation, primary screen, uHTS, Pro5-aDG cells, AlphaScreen; alpha-DG glycosylation AlphaScreen (IIH6); 0% Pro5, 100% B10-LARGE cell signal; activation, % at 10 µM; 360,000 tested, 0.22% active; AID 624168, 2012;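 active means activation of at least 8% versus controls, or a plate z-score of at least 8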;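 further: Pro5 are CHO cells carrying HIG-tagged alpha-DG that lacks glycosylation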
ADAM17 inh: ADAM17 inhibitors, primary screen, biochemical, QFRET. Disintegrin and metalloproteinase domain-containing protein 17 (Homo sapiens), P78536. recombinant ADAM17, EDANS/DABCYL FRET peptide cleavage. inhibition, % at 6.95 µM. 370,000 tested, 0.83% active. AID 720648, 2013;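 active means inhibition above the mean of compounds lying between control limits plus 3 SD, set per campaign, cut at about 8.5% in these data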;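 further: 0% = DMSO-only wells as the low control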
ADAM10 inh: human ADAM10 inhibitors, primary screen, biochemical, QFRET, HTS | recombinant ADAM10, EDANS/DABCYL FRET peptide cleavage, 3 h | inhibition, % at 7 µM | 370,000 tested, 0.62% active | AID 720582, 2013;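 active means inhibition above a per-campaign cutoff equal to the mean of compounds falling between control-based bounds plus 3 SD, cut at about 20% in these data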;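 further: 0% = DMSO wells while the 100% control is not disclosed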
ADAM10 ctr: ADAM10 inhibitors, counter-screen for ADAM17 exosite inhibitor project, biochemical, FRET, human ADAM10; shares compounds with ADAM17 inh; recombinant ADAM10, EDANS/DABCYL FRET peptide cleavage, 3 h; inhibition, % at 6.95 µM; 2,900 tested, 47% active;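 active means mean inhibition over the triplicate runs exceeds the activity threshold set in the earlier primary screen, cut at about 20% in these data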;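 further: 0% = DMSO wells and 100% = marimastat wells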
ADAM17 confirm: ADAM17 inhibitors, hit retest, confirmation, biochemical, QFRET peptide cleavage. AID 743257, 2014. recombinant ADAM17, EDANS/DABCYL QFRET peptide cleavage. inhibition, % at 6.95 µM. 2,900 tested, 65% active. shares compounds with ADAM17 inh;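 active means mean inhibition across replicates above the hit cutoff set in the primary screen, cut at about 8.5% in these data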;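 further: 0% = DMSO wells and 100% = marimastat wells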
Starred values were filed as active, the others as inactive; · = no result shown.

SMILES	GRIN3A LBD mod	FAS TE block	aDG glyco act	ADAM17 inh	ADAM10 inh	ADAM10 ctr	ADAM17 confirm
CN1CCN(C(c2ccccn2)c2cc(Cl)c3cccnc3c2O)CC1 (stereo not given)	-3	-7	0	18*	2	43*	45*
O=C1CC(N(CCc2ccccc2)C(=S)Nc2ccccc2)C(=O)N1c1ccccc1 (stereo not given)	17*	29	0	8.7*	17	11	8.9*
CCOc1ccc(N(CC(=O)Nc2ccc(Br)cc2)S(C)(=O)=O)cc1	-8	20	0	4	11	·	·
O=C(NCCCCc1ccccc1)C12CN(Cc3ccccc3)CC1C(c1cccc([N+](=O)[O-])c1)=NO2 (stereo not given)	-3	39	0	1	8	·	·
Cc1ccc(NC(=O)CSc2nnc(-c3n[nH]c4ccccc34)n2-c2ccccc2)c(C)c1	-3	4	0	9.3*	19	4	10*
Cc1cccc(CCNC(=O)CC2C(=O)NCCN2Cc2ccccc2C)n1 (stereo not given)	1	-6	0	-9	-20	·	·
Cc1cc(Cn2nnc(-c3ccc(Br)cc3)n2)cc(C)c1O	3	33	0	11*	2	13	7
CCN(CC)S(=O)(=O)c1ccc(OC)c(NC(=O)c2ccc(OC)c([N+](=O)[O-])c2)c1	-6	20	0	13*	13	0	1
Cc1ccccc1NC(=O)Cc1nc(COC(=O)c2ccc(Cl)nc2)cs1	1	-14	0	8.7*	-10	7	5
CCCOc1ccc(/C=N/NC(=O)c2nnn(-c3nonc3N)c2-c2cccs2)cc1OC	-2	20	0	-7	-13	·	·
Cc1ccc(-n2c(COc3ccccc3)nnc2SCC(=O)Nc2ccccc2-c2ccccc2)cc1	·	·	·	8.9*	16	32*	16*
Cc1cccc(NC(=O)c2nc[nH]c2C(=O)NCc2ccccc2)c1	2	0	0	-9	-57	·	·
O=C(Nc1nc(-c2ccccc2)cs1)c1ccc(S(=O)(=O)N2CCc3ccccc32)cc1	-5	18	0	9.7*	13	10	9.7*
C=C(CC)C(=O)c1ccc(OCC(=O)O)c(Cl)c1Cl	1	-1	0	-3	3	·	·
Cc1ccc(-c2ccc(/C=N/NC(=S)Nc3ccccc3)o2)cc1[N+](=O)[O-]	27*	15	0	14*	14	24*	17*
O=C(Nc1ccc(C(=O)N2CCCc3ccccc32)cc1)c1cccs1	2	10	0	1	6	·	·
CC1CCCCN1S(=O)(=O)c1ccc(S(=O)(=O)N(Cc2ccccc2)Cc2ccco2)cc1 (stereo not given)	2	31	0	16*	15	20*	12*
COc1ccc(O)c(/C=N/NC(=O)c2ccc(CSc3nc(C)cc(C)n3)cc2)c1	1	17	1	14*	19	10	9.5*
COc1cc(CN2C[C@@H](CO)O[C@@H](n3cnc4c(N5CCN(c6ccccc6)CC5)ncnc43)C2)cc(OC)c1OC	·	-1	0	9.1*	5	0	3
CS(=O)(=O)N1CCc2cc(C(=O)Nc3ccc(Br)cc3)ccc21	-3	6	0	9.0*	2	-11	0
Cc1ccc(CN(CC(=O)N/N=C/c2ccccc2[N+](=O)[O-])S(=O)(=O)c2ccc(C)cc2)cc1	-19	23	0	9.1*	13	33*	14*
COc1cccc(C=Nc2cc(C)cc(C)c2)c1O	-4	-3	0	3	1	·	·
CN(C)S(=O)(=O)c1ccc(NC(=O)COC(=O)CC2CC3CCC2C3)cc1 (stereo not given)	-7	40	0	8.6*	13	20*	14*
O=C(OCc1nc2scc(-c3ccccc3)c2c(=O)[nH]1)c1cc(Cl)ccc1[N+](=O)[O-]	-7	34	0	8.6*	12	1	4
O=C(CSc1ncccn1)n1c2c(c3ccccc31)CCCC2	-45	34	0	2	17	·	·
SMILES	GRIN3A LBD mod	FAS TE block	aDG glyco act	ADAM17 inh	ADAM10 inh	ADAM10 ctr	ADAM17 confirm
CC(=O)c1sc(NC(=O)c2c(F)cccc2F)nc1C	-1	-4	0	3	2	·	·
CC(C)COc1cccc(C(=O)Nc2ccc(S(=O)(=O)N3CCOCC3)cc2)c1	-1	26	1	9.1*	14	27*	17*
COc1ccccc1-c1c(C(F)(F)F)oc2cc(OS(C)(=O)=O)ccc2c1=O	10	7	0	2	2	·	·
CCCCCC(=O)N1C[C@@H](n2cc(-c3ccc(F)cc3)nn2)[C@H](O)C[C@@H]1c1ccc(Cl)cc1	·	47	0	11*	15	29*	17*
COc1ccccc1C(=O)N(Cc1cccs1)C1CCS(=O)(=O)C1 (stereo not given)	-1	-8	0	-2	1	·	·
Cc1cc(C)cc(NC(=O)CS(=O)(=O)c2ccccc2)c1	-2	-4	0	-1	4	·	·
c1ccc(-c2nnc3ccc(N4CCCC4)nn23)cc1	-1	-4	0	-7	-8	·	·
COC(=O)c1cc(S(=O)(=O)NCC2CCN(Cc3ccc(C)cc3)CC2)cn1C	1	-4	0	-1	-1	·	·
Cc1cccc2sc(NC(=O)CN(C)S(=O)(=O)c3ccc(Br)s3)nc12	6	23	0	8.8*	18	44*	24*
Oc1c(C(c2ccccn2)N2CCC(Cc3ccccc3)CC2)cc(Cl)c2cccnc12 (stereo not given)	-3	·	·	32*	12	23*	39*
Cc1c2cnn(-c3ccccc3)c(=O)c2c(C)n1CCCC(=O)NCCN1CCN(C)CC1	0	-5	0	-3	2	·	·
C=C(C)CNC(=S)NNC(=O)CCn1c2ccccc2c2ccccc21	1	2	1	2	2	·	·
